From PubChem BioAssay (EPA / NIEHS)
Values joined by “and” are separate entries in the source; they are usually repeats but may differ in a detail not shown here. Equal values may be shown once. Active and inactive are the calls of the source. The calls were made as follows: active = hit-call score of the fitted dose curve at least 0.9, where 1 is the maximum; inactive = score below 0.9.

What follows are molecules tested on CD69, CD69 (gene 969) (assay: BSK_SAg_CD69: BioMAP Diversity Plus: SAg Assay for CD69 Biomarker Activity (AID 2283089;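 as to AC50: cell surface CD69 protein quantified by ELISA with fluorescence detection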)). Conditions: primary human HUVEC with PBMC; actives raise or lower the signal.
In short: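 Primary human vascular co-culture (umbilical vein endothelium with peripheral blood mononuclear cells) exposed to test chemical for 24 h. CD69 levels quantified by fluorescence ELISA; DMSO served as negative control for bidirectional fitting.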
For `O=C(O)CCC(F)(F)C(F)(F)C(F)(F)C(F)(F)C(F)(F)F`, the outcome was “inactive”.
For `COc1cccc(O)c1`, the outcome was “inactive”.
For `NC(=NCCCCCCN=C(N)/N=C(\N)Nc1ccc(Cl)cc1)/N=C(\N)Nc1ccc(Cl)cc1`, the AC50 was 7.57 µM (active).
For `Clc1ccc(Nc2nnc(Cc3ccncc3)c3ccccc23)cc1`, the outcome was “inactive”.
With `O=C(CC(=O)C(F)(F)C(F)(F)C(F)(F)F)c1cccs1` the AC50 was 17.6 µM (active) and 30 µM (active).
`CCCCCCCCCCCCCCCCCC[N+](C)(C)Cc1ccccc1` was tested, and the AC50 was 2.73 µM (active).
`Oc1c(Cl)cc(Cl)cc1Sc1cc(Cl)cc(Cl)c1O` was tested, and the AC50 was 13.2 µM (active) and 16.2 µM (active).
With `CCCCCCCCCCCC` the outcome was “inactive”.
For `O=C(O)C(F)(F)OC(F)(F)C(F)(F)OC(F)(F)C(F)(F)OC(F)(F)C(F)(F)C(F)(F)C(F)(F)F`, the AC50 was 42.8 µM (active) and 32 µM (active).
In the case of `OCCN1CN(CCO)CN(CCO)C1`, the AC50 is reported as 38.7 µM (active).
`Cc1cccc2c1ccc1ccccc12` was tested, and the outcome was “inactive”.
`O=P(O)(O)CCC(F)(F)C(F)(F)C(F)(F)C(F)(F)C(F)(F)C(F)(F)F` was tested, and the outcome was “inactive”.
In the case of `O=C(NCc1ncc(C(F)(F)F)cc1Cl)c1c(Cl)cccc1Cl`, the outcome is reported as “inactive”.
`CCCCCCCCCCCCOS(=O)(=O)O` was tested, and the outcome was “inactive”.
For `O=C(CCCN1CCC(O)(c2ccc(Cl)cc2)CC1)c1ccc(F)cc1`, the outcome was “inactive”.
With `CCCCCCCCCCCCCCC` the outcome was “inactive”.
With `O=S(=O)(O)C(F)(F)C(F)(F)C(F)(F)C(F)(F)C(F)(F)C(F)(F)C(F)(F)C(F)(F)C(F)(F)C(F)(F)F` the outcome was “inactive”.
`OCC(F)(F)C(F)(F)C(F)(F)C(F)(F)C(F)(F)C(F)(F)C(F)(F)C(F)(F)C(F)(F)C(F)(F)C(F)(F)F` was tested, and the outcome was “inactive”.
